Experimental data: PubChem BioAssay (EPA / NIEHS)
Activity calls are given as the source filed them. The calls were made as follows: active = hit-call score of the fitted dose curve at least 0.9, where 1 is the maximum; inactive = score below 0.9.

Experiments:
[1] = read-out: Tumor necrosis factor receptor superfamily member 6 (Homo sapiens) (UniProt P25445); assay: LTEA_HepaRG_FAS: Life Technologies and Expression Analysis (LTEA) Assay for Fas cell surface death receptor (FAS) using HepaRG (AID 2283447); conditions: mRNA level, 48 h; actives raise or lower the signal
Summary of the method: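 Differentiated HepaRG cells in serum-free induction medium were exposed 48 h to 8 half-log concentrations up to 100 uM in 0.5% DMSO, in duplicate. FAS mRNA was measured by qRT-PCR normalised to ACTB, GAPDH and POLR2A; bidirectional fit versus DMSO.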

[2] = read-out: Fatty acid synthase (Homo sapiens) (UniProt P49327); assay: LTEA_HepaRG_FASN: Life Technologies and Expression Analysis (LTEA) Assay for Fatty Acid Synthase (FASN) using HepaRG (AID 2283448); conditions: mRNA level, 48 h; actives raise or lower the signal
Summary of the method: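 Cells were plated, cultured 48 h, switched to serum-free induction medium, then dosed in duplicate (max 100 uM, half-log dilutions, 0.5% DMSO) for 48 h. RNA was then isolated and FASN quantified by qRT-PCR.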

[3] = read-out: Cyclin D2 (CCND2), CCND2 (gene 894); assay: LTEA_HepaRG_CCND2: Life Technologies and Expression Analysis (LTEA) Assay for Cyclin D2 (CCND2) using HepaRG (AID 2283449); conditions: mRNA level, 48 h; actives raise or lower the signal;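 also: CCND2 transcript measured by TaqMan qRT-PCR and normalised to three housekeeping genes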
Summary of the method: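 HepaRG, 48 h dosing, 8-pt half-log curve from 100 uM, 0.5% DMSO; duplicate wells. Readout: CCND2 transcript by microfluidic qRT-PCR, housekeeping-normalised; bidirectional fit vs DMSO baseline.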

[4] = read-out: Cyclin Dependent Kinase Inhibitor 1A (CDKN1A), CDKN1A (gene 1026); assay: LTEA_HepaRG_CDKN1A: Life Technologies and Expression Analysis (LTEA) Assay for Cyclin Dependent Kinase Inhibitor 1A (CDKN1A) using HepaRG (AID 2283450); conditions: mRNA level, 48 h; actives raise or lower the signal
Summary of the method: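 Cryopreserved HepaRG cells were plated and cultured 48 h, then switched to serum-free induction medium. Chemicals (eight half-log concentrations, top 100 uM, 0.5% DMSO) were applied for 48 h. Lysates underwent qRT-PCR for CDKN1A with housekeeping normalization.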

[5] = read-out: Cyclin D1 (CCND1), CCND1 (gene 595); assay: LTEA_HepaRG_CCND1: Life Technologies and Expression Analysis (LTEA) Assay for Cyclin D1 (CCND1) using HepaRG (AID 2283451); conditions: mRNA level, 48 h; actives raise or lower the signal;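 as to AC50: TaqMan qRT-PCR transcript level normalised to ACTB GAPDH and POLR2A housekeeping genes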
Summary of the method: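 Human liver HepaRG line; 48 h dosing, 8 conc. ≤100 uM, 0.5% DMSO; TaqMan qRT-PCR mRNA, 3 housekeeping genes; bidirectional curve fit vs DMSO.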

[6] = read-out: catalase (CAT), CAT (gene 847); assay: LTEA_HepaRG_CAT: Life Technologies and Expression Analysis (LTEA) Assay for catalase (CAT) using HepaRG (AID 2283452); conditions: mRNA level, 48 h; actives raise or lower the signal
Summary of the method: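 HepaRG cells in serum-free induction medium, 0.5% DMSO vehicle, exposed 48 h in duplicate over 8 half-log concentrations from 100 uM. CAT mRNA measured by qRT-PCR, normalized to ACTB, GAPDH, POLR2A; bidirectional fit versus DMSO.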

[7] = read-out: flavin-containing dimethylaniline monooxygenases 3 (FMO3), FMO3 (gene 2328); assay: LTEA_HepaRG_FMO3: Life Technologies and Expression Analysis (LTEA) Assay for flavin-containing dimethylaniline monooxygenases 3 (FMO3) using HepaRG (AID 2283453); conditions: mRNA level, 48 h; actives raise or lower the signal
Summary of the method: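 FMO3 transcript quantified by TaqMan qRT-PCR against three housekeeping genes after 48 h chemical exposure of HepaRG cells. Eight-point half-log series, top 100 uM, 0.5% DMSO vehicle; phenobarbital 1mM induction control; up- or down-regulation fitted.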

[8] = read-out: CFLAR gene, CFLAR (gene 8837); assay: LTEA_HepaRG_CFLAR: Life Technologies and Expression Analysis (LTEA) Assay for CFLAR gene using HepaRG (AID 2283455); conditions: mRNA level, 48 h; actives raise or lower the signal
Summary of the method: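 qRT-PCR read-out (Fluidigm/TaqMan) of CFLAR mRNA, normalized to three housekeeping genes, in differentiated human HepaRG cells after 48 h chemical exposure; 8-point half-log series from 100 uM in 0.5% DMSO; bidirectional curve fitting versus DMSO.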

[9] = read-out: growth arrest and DNA damage 45 (GADD45A), GADD45A (gene 1647); assay: LTEA_HepaRG_GADD45A: Life Technologies and Expression Analysis (LTEA) Assay for growth arrest and DNA damage 45 (GADD45A) using HepaRG (AID 2283458); conditions: mRNA level, 48 h; actives raise or lower the signal
Summary of the method: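 Transcript induction or loss, quantified by TaqMan qRT-PCR against three housekeeping genes, is the read-out. HepaRG cells received chemicals for 48 h across eight half-log concentrations from 100 uM in 0.5% DMSO; gain and loss fitted relative to DMSO.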

[10] = read-out: Forkhead box O3 (FOXO3), FOXO3 (gene 2309); assay: LTEA_HepaRG_FOXO3: Life Technologies and Expression Analysis (LTEA) Assay for Forkhead box O3 (FOXO3) using HepaRG (AID 2283459); conditions: mRNA level, 48 h; actives raise or lower the signal
Summary of the method: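 qRT-PCR readout of FOXO3 transcript, normalized to three housekeeping genes (ACTB, GAPDH, POLR2A); gain or loss fitted against 0.5% DMSO vehicle. HepaRG cells, 48 h chemical exposure, 8-point half-log series, top 100 uM.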

[11] = read-out: ABC Transporter (ABCB1), ABCB1 (gene 5243); assay: LTEA_HepaRG_ABCB1: Life Technologies and Expression Analysis (LTEA) Assay for ABC Transporter (ABCB1) using HepaRG (AID 2283460); conditions: mRNA level, 48 h; actives raise or lower the signal
Summary of the method: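 HepaRG, 48 h exposure, 8-pt half-log series from 100 uM, 0.5% DMSO vehicle, duplicates. Readout: ABCB1 transcript by Fluidigm TaqMan qRT-PCR, housekeeping-normalized; bidirectional curve fit vs DMSO baseline.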

[12] = read-out: growth arrest and DNA damage 45 (GADD45B), GADD45B (gene 4616); assay: LTEA_HepaRG_GADD45B: Life Technologies and Expression Analysis (LTEA) Assay for growth arrest and DNA damage 45 (GADD45B) using HepaRG (AID 2283461); conditions: mRNA level, 48 h; actives raise or lower the signal
Summary of the method: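 Values are bidirectional concentration-response fits against 0.5% DMSO controls. Underlying data: qRT-PCR mRNA levels in human HepaRG liver cells treated 48 h in serum-free induction medium, eight concentrations topping at 100 uM.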

[13] = read-out: ABC Transporter (ABCC3), ABCC3 (gene 8714); assay: LTEA_HepaRG_ABCC3: Life Technologies and Expression Analysis (LTEA) Assay for ABC Transporter (ABCC3) using HepaRG (AID 2283462); conditions: mRNA level, 48 h; actives raise or lower the signal
Summary of the method: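 Differentiated HepaRG liver cells receive test chemicals at eight concentrations (max 100 uM) for 48 h. Expression of ABCC3 is quantified by qRT-PCR against ACTB, GAPDH and POLR2A, and activity is fitted in both directions against the DMSO control.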

[14] = read-out: ABC Transporter (ABCB11), ABCB11 (gene 8647); assay: LTEA_HepaRG_ABCB11: Life Technologies and Expression Analysis (LTEA) Assay for ABC Transporter (ABCB11) using HepaRG (AID 2283463); conditions: mRNA level, 48 h; actives raise or lower the signal
Summary of the method: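 HepaRG, 48 h exposure, 8-pt half-log CRC top 100 uM, 0.5% DMSO vehicle, duplicates. Readout: TaqMan qRT-PCR of ABCB11 mRNA, housekeeping-normalized (ACTB/GAPDH/POLR2A). Bidirectional fit vs DMSO baseline.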

[15] = read-out: ABC Transporter (ABCC2), ABCC2 (gene 1244); assay: LTEA_HepaRG_ABCC2: Life Technologies and Expression Analysis (LTEA) Assay for ABC Transporter (ABCC2) using HepaRG (AID 2283464); conditions: mRNA level, 48 h; actives raise or lower the signal
Summary of the method: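 Gene expression of ABCC2 was determined by qRT-PCR in HepaRG cells exposed 48 h to chemicals (highest 100 uM, half-log dilutions). Activity was fitted in both directions relative to 0.5% DMSO vehicle.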

[16] = read-out: Broad substrate specificity ATP-binding cassette transporter ABCG2 (Homo sapiens) (UniProt Q9UNQ0); assay: LTEA_HepaRG_ABCG2: Life Technologies and Expression Analysis (LTEA) Assay for ABC Transporter (ABCG2) using HepaRG (AID 2283465); conditions: mRNA level, 48 h; actives raise or lower the signal
Summary of the method: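 HepaRG, 48 h exposure, 8-pt half-log series from 100 uM, 0.5% DMSO vehicle, duplicates. Readout: ABCG2 transcript by qRT-PCR (Fluidigm array), housekeeping-normalized; bidirectional curve fit relative to DMSO baseline.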

[17] = read-out: ATP-citrate lyase (ACLY), ACLY (gene 47); assay: LTEA_HepaRG_ACLY: Life Technologies and Expression Analysis (LTEA) Assay for ATP-citrate lyase (ACLY) using HepaRG (AID 2283466); conditions: mRNA level, 48 h; actives raise or lower the signal
Summary of the method: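 qRT-PCR readout of ACLY transcript after 48 h chemical treatment of HepaRG cells; expression normalized to three housekeeping genes. Eight-point half-log series, highest 100 uM, 0.5% DMSO vehicle. Gain or loss fitted against DMSO baseline.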

[18] = read-out: Cytochrome P450 (CYP1A1), CYP1A1 (gene 1543); assay: LTEA_HepaRG_CYP1A1: Life Technologies and Expression Analysis (LTEA) Assay for Cytochrome P450 (CYP1A1) using HepaRG (AID 2283454); conditions: mRNA level, 48 h; actives raise or lower the signal
Summary of the method: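 Induction of CYP1A1 mRNA in a human hepatic cell line was measured 48 h after dosing, with 1 mM phenobarbital as induction positive control and 0.5% DMSO vehicle as baseline for bidirectional curve fitting.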

[19] = read-out: Forkhead box O1 (FOXO1), FOXO1 (gene 2308); assay: LTEA_HepaRG_FOXO1: Life Technologies and Expression Analysis (LTEA) Assay for Forkhead box O1 (FOXO1) using HepaRG (AID 2283456); conditions: mRNA level, 48 h; actives raise or lower the signal
Summary of the method: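 HepaRG, 48 h exposure, 8-pt half-log series from 100 uM in 0.5% DMSO, duplicates; Fluidigm qRT-PCR mRNA, housekeeping-normalised; bidirectional fit vs DMSO baseline.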

[20] = CEETOX_H295R_TESTO: CeeTox H295R High-throughput Steroidogenesis Assay for Testosterone (TESTO) (AID 2283457); conditions: actives raise or lower the signal
Summary of the method: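 Testosterone synthesis is assessed in human adrenocortical H295R cells after 48 h of chemical exposure, using HPLC-MS/MS of extracted medium. Activity is fitted in both directions against DMSO control.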

Measured: AC50

Broad substrate specificity ATP-binding cassette transporter ABCG2 (Homo sapiens), sequence (Q9UNQ0 whole entry, looked up): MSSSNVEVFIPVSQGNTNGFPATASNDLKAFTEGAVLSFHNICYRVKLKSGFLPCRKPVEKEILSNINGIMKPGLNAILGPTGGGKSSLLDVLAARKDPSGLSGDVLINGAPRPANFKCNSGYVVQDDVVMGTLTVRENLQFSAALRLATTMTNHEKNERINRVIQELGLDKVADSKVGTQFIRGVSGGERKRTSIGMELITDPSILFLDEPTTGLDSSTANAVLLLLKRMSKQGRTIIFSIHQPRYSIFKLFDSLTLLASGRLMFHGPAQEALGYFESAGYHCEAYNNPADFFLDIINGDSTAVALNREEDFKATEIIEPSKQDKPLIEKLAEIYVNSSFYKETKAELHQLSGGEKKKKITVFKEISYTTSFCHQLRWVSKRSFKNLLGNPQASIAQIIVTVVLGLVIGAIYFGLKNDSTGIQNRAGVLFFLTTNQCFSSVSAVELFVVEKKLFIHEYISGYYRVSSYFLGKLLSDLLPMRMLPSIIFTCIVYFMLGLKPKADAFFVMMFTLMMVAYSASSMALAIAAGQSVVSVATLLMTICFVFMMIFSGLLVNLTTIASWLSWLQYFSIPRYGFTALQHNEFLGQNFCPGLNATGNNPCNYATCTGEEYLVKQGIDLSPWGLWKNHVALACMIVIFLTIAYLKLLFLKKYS
Fatty acid synthase (Homo sapiens), sequence (P49327 whole entry, looked up): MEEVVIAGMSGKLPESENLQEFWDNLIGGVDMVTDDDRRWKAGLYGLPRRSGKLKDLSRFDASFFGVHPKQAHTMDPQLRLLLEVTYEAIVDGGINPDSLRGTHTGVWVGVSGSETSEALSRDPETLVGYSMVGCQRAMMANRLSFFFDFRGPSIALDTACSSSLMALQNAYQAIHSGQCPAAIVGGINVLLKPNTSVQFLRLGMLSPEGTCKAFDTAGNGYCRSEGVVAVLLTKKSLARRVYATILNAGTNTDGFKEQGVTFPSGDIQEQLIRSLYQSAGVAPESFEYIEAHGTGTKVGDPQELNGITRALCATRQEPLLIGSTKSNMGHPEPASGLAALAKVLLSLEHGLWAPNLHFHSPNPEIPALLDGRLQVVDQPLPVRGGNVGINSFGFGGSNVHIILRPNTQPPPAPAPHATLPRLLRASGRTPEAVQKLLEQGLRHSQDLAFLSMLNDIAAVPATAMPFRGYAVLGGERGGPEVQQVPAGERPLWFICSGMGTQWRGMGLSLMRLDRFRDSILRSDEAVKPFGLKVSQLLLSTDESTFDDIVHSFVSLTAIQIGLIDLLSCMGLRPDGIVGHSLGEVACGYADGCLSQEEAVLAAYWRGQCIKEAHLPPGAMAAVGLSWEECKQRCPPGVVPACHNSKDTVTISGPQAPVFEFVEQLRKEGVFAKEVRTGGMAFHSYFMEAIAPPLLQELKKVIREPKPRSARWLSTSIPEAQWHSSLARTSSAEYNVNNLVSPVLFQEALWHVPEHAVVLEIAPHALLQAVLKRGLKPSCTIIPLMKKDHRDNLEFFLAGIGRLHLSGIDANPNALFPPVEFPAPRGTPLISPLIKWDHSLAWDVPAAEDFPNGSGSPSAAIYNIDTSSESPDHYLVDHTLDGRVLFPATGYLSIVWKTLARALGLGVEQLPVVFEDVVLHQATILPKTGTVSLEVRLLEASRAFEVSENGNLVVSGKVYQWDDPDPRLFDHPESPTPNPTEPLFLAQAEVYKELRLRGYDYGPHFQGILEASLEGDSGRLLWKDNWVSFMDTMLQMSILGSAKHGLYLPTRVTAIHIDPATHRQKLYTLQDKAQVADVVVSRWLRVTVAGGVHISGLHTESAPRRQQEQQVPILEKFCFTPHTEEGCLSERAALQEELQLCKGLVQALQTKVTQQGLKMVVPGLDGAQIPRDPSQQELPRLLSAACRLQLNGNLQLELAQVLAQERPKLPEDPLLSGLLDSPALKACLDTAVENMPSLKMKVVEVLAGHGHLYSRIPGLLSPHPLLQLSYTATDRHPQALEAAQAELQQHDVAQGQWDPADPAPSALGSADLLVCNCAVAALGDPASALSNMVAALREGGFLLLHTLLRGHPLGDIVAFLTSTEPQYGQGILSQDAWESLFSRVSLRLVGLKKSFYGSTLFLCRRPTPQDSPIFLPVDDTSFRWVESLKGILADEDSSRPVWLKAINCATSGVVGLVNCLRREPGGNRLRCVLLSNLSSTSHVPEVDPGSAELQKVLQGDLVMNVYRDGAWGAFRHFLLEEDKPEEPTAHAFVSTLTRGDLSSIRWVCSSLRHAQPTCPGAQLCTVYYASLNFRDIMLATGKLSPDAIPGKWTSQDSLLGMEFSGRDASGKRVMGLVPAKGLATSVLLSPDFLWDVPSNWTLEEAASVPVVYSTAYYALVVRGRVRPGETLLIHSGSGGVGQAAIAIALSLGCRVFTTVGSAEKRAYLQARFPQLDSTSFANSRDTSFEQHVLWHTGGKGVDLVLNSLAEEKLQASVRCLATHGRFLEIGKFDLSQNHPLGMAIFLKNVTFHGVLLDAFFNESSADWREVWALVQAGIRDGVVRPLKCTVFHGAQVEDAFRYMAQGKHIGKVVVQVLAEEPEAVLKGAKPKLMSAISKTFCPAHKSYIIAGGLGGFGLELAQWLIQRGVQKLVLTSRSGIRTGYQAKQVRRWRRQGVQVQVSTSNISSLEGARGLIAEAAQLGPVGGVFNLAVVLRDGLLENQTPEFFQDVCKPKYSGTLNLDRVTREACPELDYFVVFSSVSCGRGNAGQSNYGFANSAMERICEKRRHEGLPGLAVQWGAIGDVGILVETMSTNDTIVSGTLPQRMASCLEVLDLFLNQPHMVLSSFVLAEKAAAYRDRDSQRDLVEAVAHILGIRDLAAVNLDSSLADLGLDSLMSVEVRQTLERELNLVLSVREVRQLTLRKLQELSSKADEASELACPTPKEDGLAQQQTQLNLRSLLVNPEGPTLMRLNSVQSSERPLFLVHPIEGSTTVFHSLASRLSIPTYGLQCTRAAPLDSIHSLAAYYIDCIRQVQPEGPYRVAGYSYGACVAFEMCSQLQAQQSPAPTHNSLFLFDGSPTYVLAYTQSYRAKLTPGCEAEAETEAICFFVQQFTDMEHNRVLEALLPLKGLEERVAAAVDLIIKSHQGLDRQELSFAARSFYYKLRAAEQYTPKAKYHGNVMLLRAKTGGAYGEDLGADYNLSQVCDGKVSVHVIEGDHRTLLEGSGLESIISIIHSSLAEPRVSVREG

NC(=O)N1C(=O)C(C(=O)c2cc(Cl)cs2)c2cc(F)c(Cl)cc21 (configuration not stated)
inactive: [1] | [2] | [4] | [8]
active: [3] 28.7 µM | [5] 13.1 µM | [6] 25.1 µM | [7] 20 µM | [9] 36 µM | [10] 35 µM | [11] 19.4 µM | [12] 28.1 µM | [13] 12.8 µM | [14] 15.6 µM | [15] 27.7 µM | [16] 50 µM | [17] 21 µM

CCC(C)(C)C1CCC(O)CC1 (configuration not stated)
not listed: [18] | [19] | [20]
inactive: all other assays above

CCCCCCCCOC(=O)CCCCCCCCC(=O)OCCCCCCCC
not listed: [3] | [18] | [19] | [20]
inactive: all other assays above

Nc1cccc2c(N)cccc12
active: [2] 18.3 µM | [18] 9 µM | [10] 22.4 µM | [14] 50 µM
not listed: [3]
inactive: all other assays above

OC1CCCCC1
not listed: [3] | [18] | [20]
inactive: all other assays above

CCCCCCCCCCCCc1ccccc1S(=O)(=O)O
active: [1] 50 µM | [2] 74.5 µM | [6] 88.9 µM | [7] 83.3 µM | [10] 87.9 µM | [14] 85.7 µM | [15] 12.3 µM | [16] 50 µM
not listed: [18] | [19] | [20]
inactive: all other assays above

C#C[C@]1(O)CC[C@H]2[C@@H]3CCC4=CC(=O)CC[C@@H]4[C@H]3CC[C@@]21C
active: [2] 50 µM | [11] 9.92 µM | [14] 0.24 µM | [15] 50 µM | [16] 15.4 µM
not listed: [6] | [19] | [20]
inactive: all other assays above

OCCC(F)(F)C(F)(F)C(F)(F)C(F)(F)C(F)(F)C(F)(F)F
not listed: [18] | [19] | [20]
inactive: all other assays above

ClC1=C(Cl)C(Cl)(Cl)C(Cl)=C1Cl
not listed: [18] | [19] | [20]
inactive: all other assays above

Oc1cccc(O)c1
not listed: [3] | [18] | [19] | [20]
inactive: all other assays above

CC(C)CCCCCCOC(=O)CCCCC(=O)OCCCCCCC(C)C
not listed: [18] | [19] | [20]
inactive: all other assays above
